Results as given in PubChem BioAssay (NCATS).
Records with an inconclusive call do not appear. Values without a mark were called inactive. The source made the active and inactive calls. Calls follow the shape of the dose curve; as a rule, active = well fitted curve in the direction sought with a large enough effect; inconclusive = small, poorly fitted or top-dose-only effect, or another doubt; inactive = no such curve, though single readings can be large; an effect the other way counts as inactive or inconclusive.

What was measured:
[1] = BET inhibitor-based combinations targeting novel dependencies in MECOM-rearranged (r) AML: SET-2 cell line (AID 2202231); settings: SET-2 AML cells viability, CellTiter-Glo luminescence, 48 h; viability: stronger effect = lower value, concentration not given here; also: nearly all actives have a fitted effect of over 35% in size;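 as to viability: plate controls were DMSO treated cells for no effect and wells without cells for full effect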
Outline: (§1)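 AML cell lines seeded at 500 cells/well, treated with 11-point dose curves for 48 h. Viability by CellTiter-Glo luminescence, normalised to DMSO and empty wells; activity expressed as AUC and per-cell-line Z-transformed AUC.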

[2] = BET inhibitor-based combinations targeting novel dependencies in MECOM-rearranged (r) AML: OCI-AML3 cell line (AID 2202232); settings: CellTiter-Glo luminescence, 48 h; Potency: OCI-AML3 viability; series mostly up to 46 µM; also: nearly all actives have a fitted effect of over 35% in size
Outline: as §1

[3] = BET inhibitor-based combinations targeting novel dependencies in MECOM-rearranged (r) AML: MV-4-11 cell line (AID 2202233); settings: MV-4-11 AML viability, CellTiter-Glo luminescence, 48 h; series mostly up to 46 µM; also: nearly all actives have a fitted effect of over 45% in size
Outline: (§2)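 Cells at 500/well were exposed for 48 hr to MIPE v5.0 drugs as 11-point dose curves. Viability was read by CellTiter-Glo luminescence and normalized to DMSO and empty-well controls. Activity was expressed as AUC and per-cell-line Z-AUC.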

[4] = target: Retinaldehyde dehydrogenase 3 (Homo sapiens) (UniProt P47895); test: qHTS for Inhibitors of the Aldehyde Dehydrogenase Family (ALDH1A3) Primary screen (AID 2061315); settings: ALDH inhibition qHTS; series mostly up to 56 µM
[5] = BET inhibitor-based combinations targeting novel dependencies in MECOM-rearranged (r) AML: HNT-34 cell line (AID 2202234); settings: HNT-34 AML viability, CellTiter-Glo luminescence, 48 h; series mostly up to 46 µM; also: nearly all actives have a fitted effect of over 35% in size
Outline: as §2

[6] = BET inhibitor-based combinations targeting novel dependencies in MECOM-rearranged (r) AML: UCSD-AML1 cell line (AID 2202235); settings: UCSD-AML1 AML cells viability, CellTiter-Glo, 48 h; series mostly up to 46 µM; also: nearly all actives have a fitted effect of over 40% in size
Outline: as §2

[7] = BET inhibitor-based combinations targeting novel dependencies in MECOM-rearranged (r) AML: AML-191 cell line (AID 2202236; also: nearly all actives have a fitted effect of over 35% in size); settings: AML-191 viability, CellTiter-Glo luminescence, 48 h; series mostly up to 46 µM
Outline: as §1

[8] = BET inhibitor-based combinations targeting novel dependencies in MECOM-rearranged (r) AML: AML-194 cell line (AID 2202237; also: nearly all actives have a fitted effect of over 40% in size); settings: AML-194 (MECOM-r AML) viability, CellTiter-Glo, 48 h; series mostly up to 46 µM
Outline: as §1

[9] = target: Aldehyde dehydrogenase 1A1 (Homo sapiens) (UniProt P00352); test: qHTS for Inhibitors of the Aldehyde Dehydrogenase Family (ALDH1A1) Confirmatory screens (AID 2061316); settings: ALDH inhibition qHTS; series mostly up to 47.3 µM; also: nearly all actives have a fitted effect of over 65% in size
Potency is read from the fitted curve at half-maximal effect.

With CN(C)c1ccc(-c2nc3ncc(Cl)c(N4CCN(CC(=O)Nc5nccs5)CC4)c3[nH]2)cc1 the viability [1] was 105%, the Potency [2] was 1.62 µM (active) and the Potency [3] was 0.723 µM (active).

In the case of CCOC(=O)C1=CCCCC1S(=O)(=O)Nc1ccc(F)cc1Cl (stereo not drawn), the Potency [1] is reported as 20.9 µM (active).

With CC(C)NCCCn1c(Sc2cc(Cl)cc(Cl)c2)nc2c(N)ncnc21 the viability [1] was 98.3%, the Potency [2] was 10.5 µM (active) and the Potency [3] was 14.8 µM (active).

For COc1nc(N)nc2c1ncn2C1OC(CO)C(O)C1O (stereo not drawn), the viability [1] was 114%, the Potency [2] was “inactive” and the Potency [3] was “inactive”.

Work on CC(/C=C/[C@@H]1C[C@]1(C)c1ccc2c(c1)C(C)(C)CCC2(C)C)=C\C(=O)O yielded a viability [1] of 110%.

With COc1ccc(-c2cc(C(O)C3CCCCN3)c3ccccc3n2)cc1 (stereo not drawn) the Potency [4] was “inactive”, the Potency [1] was 14.8 µM (active) and the Potency [2] was 20.9 µM (active). The Potency [3] was 2.95 µM (active), the Potency [5] was 13.2 µM (active) and the Potency [6] was 9.34 µM (active). For the same molecule, the Potency [7] was 14.8 µM (active) and the Potency [8] was 11.8 µM (active).

In the case of Cc1ccc(NC(=O)Nc2nnc(Sc3ncnc4cc(OCCCN5CCOCC5)ccc34)s2)cc1, the viability [1] is reported as 111%, the Potency [2] is reported as 14.8 µM (active) and the Potency [3] is reported as 0.0166 µM (active). For the same molecule, the Potency [5] was 14.8 µM (active).

In the case of Cc1cc(C(=O)NOCCO)c(Nc2ccc(I)cc2F)n(C)c1=O, the viability [1] is reported as 96.3%, the Potency [2] is reported as 0.0059 µM (active) and the Potency [3] is reported as 0.0295 µM (active). The Potency [5] was 0.0468 µM (active).

In the case of CN1CCN(c2ccc(Nc3ncc4cc(C#N)c(=O)n(C5CCCC5)c4n3)cc2)CC1, the Potency [1] is reported as 1.18 µM (active), the Potency [2] is reported as 0.105 µM (active) and the Potency [3] is reported as 0.186 µM (active).

In the case of C/C=C(/C)C(=O)O[C@H]1C(C)=CC23C(=O)C(C=C(CO)[C@@H](O)[C@]12O)[C@H]1[C@@H](C[C@H]3C)C1(C)C (stereo partly drawn), the Potency [1] is reported as 7.42 µM (active), the Potency [2] is reported as 0.0053 µM (active) and the Potency [3] is reported as 0.0525 µM (active).

For O=C(NOCCO)c1cc(CN2OCCCC2=O)c(F)c(F)c1Nc1ccc(I)cc1F, the viability [1] was 70.8%.

In the case of CC(C)C(=O)OCC(=O)[C@@]12O[C@H](C3CCCCC3)O[C@@H]1C[C@H]1[C@@H]3CCC4=CC(=O)C=C[C@]4(C)[C@H]3[C@@H](O)C[C@@]12C, the viability [1] is reported as 102%, the Potency [2] is reported as 14.8 µM (active) and the Potency [3] is reported as 23.5 µM (active). The Potency [5] was 20.9 µM (active).

For C=CC[N+]1([C@H]2C[C@H]3[C@@H]4CC[C@H]5C[C@H](O)[C@@H](N6CCOCC6)C[C@]5(C)[C@H]4CC[C@]3(C)[C@H]2OC(C)=O)CCCC1, the viability [1] was 115%, the Potency [2] was “inactive” and the Potency [3] was “inactive”. For the same molecule, the Potency [5] was “inactive”, the Potency [6] was “inactive” and the Potency [7] was “inactive”.

With O=c1[nH]c(=O)n([C@H]2C[C@H](O)[C@@H](CO)O2)cc1F the Potency [1] was 0.296 µM (active), the Potency [2] was 0.417 µM (active) and the Potency [3] was 0.0742 µM (active). The Potency [5] was 5.9 µM (active).

Work on CC1=C2[N-][C@H]([C@H](CC(N)=O)[C@@]2(C)CCC(=O)NC[C@@H](C)OP(=O)([O-])O[C@H]2[C@@H](O)[C@@H](n3cnc4cc(C)c(C)cc43)O[C@@H]2CO)[C@]2(C)N=C(C(C)=C3N=C(C=C4N=C1[C@@H](CCC(N)=O)C4(C)C)[C@@H](CCC(N)=O)[C@]3(C)CC(N)=O)[C@@H](CCC(N)=O)[C@]2(C)CC(N)=O.O.[Co+2] yielded a viability [1] of 95.1%.

For COc1ccc2c(c1)CCc1sc(NC(=O)c3ccc(Br)cc3)nc1-2, the Potency [9] was 10.2 µM (active).

For CN(CCO)C1CCN(c2ccc(Nc3ncc4c5ccnc(F)c5n(C5CCCC5)c4n3)nc2)CC1, the Potency [1] was 2.04 µM (active), the Potency [2] was 0.182 µM (active) and the Potency [3] was 0.129 µM (active). For the same molecule, the Potency [5] was 1.82 µM (active).

For CC(=O)[C@]1(N)Cc2c(O)c3c(c(O)c2[C@@H](O[C@H]2C[C@H](O)[C@H](O)CO2)C1)C(=O)c1ccccc1C3=O, the viability [1] was 106% and the Potency [2] was 8.33 µM (active).

With CN(C)c1ccc(Nc2nc(N)n(C(=O)c3c(F)cccc3F)n2)cc1 the Potency [4] was 14.1 µM (active), the Potency [1] was 18.6 µM (active) and the Potency [2] was 23.5 µM (active). The Potency [3] was 4.17 µM (active), the Potency [5] was 14.8 µM (active) and the Potency [6] was 2.63 µM (active). The Potency [7] was 18.6 µM (active).

In the case of CCC(=O)NC[C@H](Cc1ccc(OCCc2nc(-c3ccccc3)oc2C)cc1)N/C(C)=C\C(=O)c1ccc(C(F)(F)F)cc1, the viability [1] is reported as 111%, the Potency [2] is reported as 20.9 µM (active) and the Potency [3] is reported as 23.5 µM (active).

For CN(Cc1ccccc1)C(=O)c1ccc(S(=O)(=O)Nc2ccccc2)cc1, the Potency [4] was “inactive”, the viability [1] was 103% and the Potency [2] was “inactive”. The Potency [6] was “inactive”.

Work on CN[C@@H](C)C(=O)N[C@H](C(=O)N1CCC[C@H]1C(=O)Nc1sc(-c2ncco2)nc1-c1ccccc1)C1CCCCC1 yielded a viability [1] of 112%.

For Cc1[nH]c(/C=C2\C(=O)Nc3ccccc32)c(C)c1CCC(=O)O, the viability [1] was 83.1%, the Potency [2] was 20.9 µM (active) and the Potency [3] was 13.2 µM (active).

In the case of N#Cc1cc2cc(CN3CCC(Nc4ncnc5sc(CC(F)(F)F)cc45)CC3)c(O)cc2n1Cc1cn[nH]c1, the Potency [1] is reported as 23.5 µM (active), the Potency [2] is reported as 18.6 µM (active) and the Potency [3] is reported as 5.9 µM (active). The Potency [5] was 23.5 µM (active).
